# From ChEMBL document CHEMBL4513141, “CO-ADD screening of NIH (USA) - Clinical Collection” (2021)
# Potency and affinity values are given separately.
# System: Escherichia coli
# Conditions: Concentration 20 uM; ASSAY_TEST Inhibition of Bacterial Growth; detection method Absorption (OD600); MEDIA CAMHB; plate type 384well; NBS; CORNING #3640; time 18 hr
row,Compound,Inhibition [%]
1,CCN(CC)CCOc1ccc(C(=C(Cl)c2ccccc2)c2ccccc2)cc1.O=C(O)CC(O)(CC(=O)O)C(=O)O [CLOMIPHENE CITRATE],2.4
2,CCCCC(=O)O[C@H]1CC[C@H]2[C@@H]3CCc4cc(O)ccc4[C@H]3CC[C@]12C [ESTRADIOL VALERATE],3.72
3,CN(C/C=C/C#CC(C)(C)C)Cc1cccc2ccccc12.Cl [TERBINAFINE HYDROCHLORIDE],3
4,CO[C@H]1O[C@@H]2O[C@@]3(C)CC[C@H]4[C@H](C)CC[C@@H]([C@H]1C)[C@@]24OO3,13.66
5,CS(=O)(=O)O.Oc1ccc(C2CNCCc3c2cc(O)c(O)c3Cl)cc1 (centres undefined) [FENOLDOPAM MESYLATE],-0.49
6,NS(=O)(=O)c1cc2c(cc1Cl)NCNS2(=O)=O [HYDROCHLOROTHIAZIDE],-0.12
7,c1ccc2[nH]c(-c3cscn3)nc2c1 [THIABENDAZOLE],1.68
8,CCCCN1CCCC1CNC(=O)c1cc(C#N)c2ccccc2c1OC (centres undefined) [NAFADOTRIDE],2.47
9,CC(C)(C)NC(=O)[C@H]1CC[C@H]2[C@@H]3CC[C@H]4NC(=O)C=C[C@]4(C)[C@H]3CC[C@]12C [FINASTERIDE],-5.85
10,C[C@]12C[C@H](O)[C@H]3[C@@H](CCC4=CC(=O)CC[C@@]43C)[C@@H]1CC[C@@H]2C(=O)CO [CORTICOSTERONE],2.35
11,O=C(O)c1cc2ccccc2c(Cc2c(O)c(C(=O)O)cc3ccccc23)c1O.OCCOCCN1CCN(C(c2ccccc2)c2ccc(Cl)cc2)CC1 [HYDROXYZINE PAMOATE],0.33
12,CC1Cc2ccccc2N1NC(=O)c1ccc(Cl)c(S(N)(=O)=O)c1 (centres undefined) [INDAPAMIDE],-0.79
13,CCOC(=O)[C@H](CCc1ccccc1)N[C@H]1CCc2ccccc2N(CC(=O)O)C1=O.Cl [BENAZEPRIL HYDROCHLORIDE],0.93
14,CN1CCN(CC/C=C2/c3ccccc3Sc3ccc(S(=O)(=O)N(C)C)cc32)CC1 [THIOTHIXENE],3.6
15,CN(C)CCCSc1ccccc1NC(=O)/C=C/c1ccccc1.Cl.O,3.24
16,CN1CCC(=C2c3ccccc3CCc3sccc32)CC1.O=C(O)/C=C\C(=O)O,2.87
17,Nc1ncnc2c1ncn2[C@@H]1O[C@H](CO)C[C@@H]1O.O,1.02
18,CCC[C@@H]1C[C@@H](C(=O)N[C@@H]([C@H]2O[C@H](SC)[C@H](O)[C@@H](O)[C@H]2O)[C@@H](C)O)N(C)C1.Cl.O [LINCOMYCIN HYDROCHLORIDE],6.86
19,CCN(CC)CCNC(=O)c1ccc(N)cc1.Cl [PROCAINAMIDE HYDROCHLORIDE],-0.2
20,Nc1ccc2cn[nH]c2c1,5.89
21,Cc1cn([C@H]2C=C[C@@H](CO)O2)c(=O)[nH]c1=O [STAVUDINE],4.38
22,CN(C)CCC(c1ccc(Cl)cc1)c1ccccn1.O=C(O)/C=C\C(=O)O (centres undefined) [CHLORPHENIRAMINE MALEATE],7.3
23,CCOC(=O)[C@H](CCc1ccccc1)N[C@@H](C)C(=O)N1Cc2ccccc2C[C@H]1C(=O)O.Cl [QUINAPRIL HYDROCHLORIDE],4.26
24,Cc1ncc([N+](=O)[O-])n1CC(C)O (centres undefined) [SECNIDAZOLE],5.99
25,Nc1nc(N)c2nc(-c3ccccc3)c(N)nc2n1,10.99
26,CC(=CCC1=C(C)C(=O)c2ccccc2C1=O)CCCC(C)CCCC(C)CCCC(C)C (centres undefined),5.45
27,C[C@H]1O[C@@H](O[C@H]2[C@@H](O)C[C@H](O[C@H]3[C@@H](O)C[C@H](O[C@H]4CC[C@@]5(C)[C@H](CC[C@@H]6[C@@H]5C[C@@H](O)[C@]5(C)C(C7=CC(=O)OC7)CC[C@]65O)C4)O[C@@H]3C)O[C@@H]2C)C[C@H](O)[C@@H]1O (some centres undefined),-7.29
28,CC(C)c1nc(CN(C)C(=O)N[C@H](C(=O)N[C@@H](Cc2ccccc2)C[C@H](O)[C@H](Cc2ccccc2)NC(=O)OCc2cncs2)C(C)C)cs1 [RITONAVIR],-0.63
29,CC(CCc1ccccc1)NCC(O)c1ccc(O)c(C(N)=O)c1.Cl (centres undefined) [LABETALOL HYDROCHLORIDE],1.62
